Cl transport mod: modulators of human KCC2 chloride dependent transport. Q9H2X9. KCC2 cells, thallium flux FluoZin-2 fluorescence. B-score of Tl+ flux slope (higher = more flux/activation; lower = inhibition) at 10 µM. 190,000 compounds, 2.2% hits. AID 1456;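 active = thallium flux slope and its plate-corrected score both differing from the plate sample mean at a set confidence after two filtering rounds, in either direction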;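 also: slope of fluorescence scaled to starting intensity during 10 to 20 s after thallium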
m-calpain inh: calpain II (pig) inhibition; purified calpain II, fluorogenic peptide substrate, 30 min; inhibition, % at 16 µM; 220,000 compounds, 0.37% hits;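 active = inhibition above about 50%, limit read from the data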
ROMK mod: modulates human ROMK potassium channel activity; Tet-inducible ROMK, thallium flux fluorescence; actives lie on both sides; B-score at 10 µM; 130,000 compounds, 2% hits; AID 1918;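 active = signal ratio slope over the read window, or its plate-corrected B-score, at least 3 SD from the plate mean, either direction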;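 also: B-score of the F/F0 ratio slope over 7 to 12 s after thallium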
Target sequence (P48048 whole entry, looked up): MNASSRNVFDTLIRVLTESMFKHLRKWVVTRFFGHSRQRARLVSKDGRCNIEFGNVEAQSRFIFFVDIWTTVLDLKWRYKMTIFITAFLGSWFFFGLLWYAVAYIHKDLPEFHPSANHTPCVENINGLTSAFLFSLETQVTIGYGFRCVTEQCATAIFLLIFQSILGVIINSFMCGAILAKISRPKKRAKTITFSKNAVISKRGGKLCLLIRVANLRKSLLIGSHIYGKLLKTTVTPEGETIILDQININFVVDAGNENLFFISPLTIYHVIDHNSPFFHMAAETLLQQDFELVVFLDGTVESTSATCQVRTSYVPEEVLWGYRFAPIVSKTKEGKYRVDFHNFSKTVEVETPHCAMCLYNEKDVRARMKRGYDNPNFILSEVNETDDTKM
L major viab: Leishmania major promastigote growth inhibition; Leishmania major promastigotes, resazurin fluorescence viability; inhibition, % at 10 µM; 200,000 compounds, 9% hits; AID 1063; in the data active = inhibition above about 50%;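 also: promastigotes grown with compound for 44 hours at 28 °C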
WT yeast gro inh: growth inhibition of WT yeast, mitochondrial fusion screen; 190,000 compounds, 2.1% hits; inhibition, % at 10 µM; mitochondrial fusion phenotypic screen, WT strain; in the data active = inhibition above about 58%; tested in S. cerevisiae
The depositor's hits bear a star; i = inactive; . = no result given. Most compounds without a hit are left out; they make up all but 12% or so of the library.

SMILES	Cl transport mod	m-calpain inh	ROMK mod	L major viab	WT yeast gro inh
CC(C)(C)c1ccc(C(=O)NC(=S)Nc2nc3c(s2)CCCC3)cc1	12*	-3	0.95	67*	40
CC(=O)Nc1ccc(S(=O)(=O)n2cnc3cc(C)c(C)cc32)cc1	-2	7	-0.65	67*	8
Cc1nn(-c2ccccn2)c2nc(-c3cccs3)cc(C(=O)NCc3ccco3)c12	-0.062	i	-0.73	53*	8
Cc1onc(-c2ccccc2)c1C(=O)N1CCN(Cc2ccc3c(c2)OCO3)CC1	.	-15	-0.84	-4	-13
CN(C)C(/C=C/Nc1ccc(O)cc1)=C(C#N)C#N	1.9	-27	-0.45	-8	3
Cc1ccc(-n2cc(CN3CCN(Cc4nccn4C)CC3)c(-c3cccc(C)c3)n2)cc1	0.12	-41	-1.1	44	66*
O=C(CNC(=O)c1ccc(-c2ccccc2)cc1)Nc1ccc(S(=O)(=O)Nc2ncccn2)cc1	.	37	.	.	.
CS(=O)(=O)NCc1nnc(SCc2c(F)cccc2Cl)o1	.	-22	0.0038	-3	0
COc1ccc(CC2(CO)CCN(Cc3ccc4c(c3)CCO4)CC2)cc1	-0.11	5	0.15	79*	-8
Cc1nn(Cc2cccc(C(=O)N3CCCC(C)C3)c2)c(C)c1[N+](=O)[O-] (stereo not drawn)	0.075	-7	-0.67	-11	-17
CCOc1ccc(N(CC(=O)Nc2cccc(N(C)S(C)(=O)=O)c2)S(=O)(=O)c2ccccc2)cc1	1.2	-5	-0.57	55*	-2
COCCNC(=O)/C(C#N)=C/c1ccc(-c2ccc(S(=O)(=O)N3CCOCC3)cc2)o1	-0.19	-50	.	78*	2
CCOC(=O)c1c(C)nc2c(c1-c1cc(OC)ccc1OC)C(=O)c1ccccc1-2	.	17	.	-6	-3
CCN(CC)C(=S)Nc1ccc([N+](=O)[O-])cc1	0.5	2	-0.33	59*	-8
O=[N+]([O-])c1nn(-c2ccc(Cl)cc2)n(O)c1=NCc1ccncc1	1.2	16	0.48	75*	-3
CCc1nnc(NC(=O)C(NC(=O)c2ccccc2Cl)C(C)C)s1 (stereo not drawn)	0.9	18	0.15	6	-3
Cc1ccccc1C(=O)N1CCC(C(=O)Nc2ccc3c(c2)OCCO3)CC1	-0.63	-4	.	-7	2
CCOc1cc(C=O)ccc1OCCSc1ccc(Cl)cc1	.	4	.	36	3
COc1ccc(-n2nc(C)cc2Nc2ccccc2C(=O)O)cc1	-0.76	8	.	.	.
Cc1cc(C)cc(Oc2cc(NC(=O)c3cn(C)nc3C)cc([N+](=O)[O-])c2)c1	0.42	-49	-0.033	-7	10
Cc1ccc2c(n1)sc1c(-c3ccccc3)c(C#N)c(N)nc12	-0.14	-250	.	-4	-3
CCCNCC1C(Oc2ccc(Cl)cc2Cl)C(=O)N1c1cccc(C)c1C (stereo not drawn)	0.084	39	-0.99	72*	66
CCn1ccnc1CN(C)Cc1cn(-c2cccc(C)c2)nc1-c1cccc(F)c1	.	35	0.47	99*	65
CN(C)S(=O)(=O)c1cccc(NC(=O)c2cc(-c3cccs3)nn2-c2ccccc2)c1	-0.12	-17	0.0034	8	7
COc1ccc(CC2(CO)CCN(Cc3cccc4nccnc34)CC2)cc1	-0.69	-10	.	27	-24
SMILES	Cl transport mod	m-calpain inh	ROMK mod	L major viab	WT yeast gro inh
Oc1ccc(Br)cc1/C=N/Nc1nc(N2CCCCC2)nc(N2CCOCC2)n1	-0.049	-104	-0.14	91*	50
COc1ccc(CC2(CO)CCN(CC3=Cc4cc(Cl)ccc4OC3)CC2)cc1	-0.19	12	.	89*	78
Cc1ccc2ncnc(Oc3ncccc3NC(=O)C(C)(C)C)c2c1	.	12	.	.	.
N#CCCN(Cc1ccccc1)C(=O)Nc1ccc2c(c1)CCO2	0.017	13	0.22	.	.
C=C(C)COc1ccc(-c2[nH]ncc2Oc2ccc(OC)cc2)c(O)c1	0.9	28	.	.	.
O=C(/C=C/c1ccc(Br)cc1)Nc1ccc(S(=O)(=O)Nc2ncccn2)cc1	0.57	-16	0.075	52*	-4
COc1ccc(N2C(=O)c3ccccc3S2(=O)=O)cc1	0.0008	11	0.72	.	.
COc1ccc(/C=N/Nc2nc(Nc3ccccc3)nc(N3CCCC3)n2)cc1[N+](=O)[O-]	0.45	-72	-0.69	-2	9
Cn1c(-c2ccc(Br)cc2)cnc1NCc1cccnc1	-0.24	-13	.	100*	-2
Cc1cc(-c2ccccc2)nc(SC(C(=O)O)c2ccccc2)n1 (stereo not drawn)	-0.47	-12	-0.36	-3	1
CS(=O)Cc1cc(Sc2ccccc2)nc(-c2ccncc2)n1 (stereo not drawn)	.	-48	-0.075	-1	-7
COc1ccc(C(=O)Nc2c(C)ccc3nsnc23)cc1[N+](=O)[O-]	1.8	15	.	83*	11
COc1ccc(-n2c(SCC(=O)/C(C#N)=C(\C)N)nc3ccccc3c2=O)cc1OC	-0.23	-17	.	.	.
COCCNS(=O)(=O)c1cc(C)c(C)cc1C	0.97	15	-0.65	-3	9
Cc1cccc(OCCC(=O)N(C)CC(=O)Nc2cccc3ccccc23)c1	0.12	10	.	2	-3
CCOC(=O)Cc1csc(NC(=S)NC(=O)c2ccccc2Br)n1	50*	12	.	-13	30
O=C(Nc1ccc2oc(=O)ccc2c1)c1cccnc1	0.17	-76	.	-2	-1
Cc1ccc(NS(=O)(=O)c2cccc(C(=O)NCCc3c[nH]c4ccccc34)c2)c(C)c1	-1	-18	.	29	-3
COc1ccc(Nc2nnc(SCC(=O)/C=C3/N(C)c4ccccc4C3(C)C)s2)cc1	-3.5	44	-0.49	96*	31
COc1cccc(CN2CCNC(=O)C2CC(=O)N(C)CCc2ccccn2)c1OC (stereo not drawn)	0.87	-2	1.8	-5	14
Nc1ccccc1NC1CCCCC1	1.2	25	-0.013	54*	32
Cn1c2ccccc2c(=O)c2c(=O)n(C3CCCCCC3)c(C3CCCCC3)nc21	1.1	-21	.	74*	33
COCCn1c(SCC(=O)OC(C)C)nnc1-c1ccccc1	-0.021	-4	0.55	-5	0
c1ccc(-c2csc(N3CCN(c4ccccn4)CC3)n2)cc1	-1.9	16	.	-3	63*
CC1CCCN(C2=NC(=O)/C(=C/c3cn(-c4ccccc4)nc3-c3cccc(S(=O)(=O)N(C)C)c3)S2)C1 (stereo not drawn)	.	-183	-0.063	69*	-13
COC(=O)C1=NN(C(=O)c2cccc(Cl)c2)C(O)(C(C)(C)C)C1 (stereo not drawn)	51*	3	2.6*	-8	-14
Cc1ccc(SCCNC(=S)Nc2cc(C)cc(C)c2)cc1	.	52*	-0.14	65*	76*
Cc1ccc2[nH]c(=O)c(CN(Cc3ccccc3)Cc3nnnn3C3CCCC3)cc2c1	-0.055	31	-2.5	53*	25
Cc1c(C(=O)Nc2ccccc2)csc1-c1ccccc1	0.77	-3	0.28	-9	31
CCN(CC)S(=O)(=O)c1ccc(OC)c(NC(=O)c2cc([N+](=O)[O-])ccc2Cl)c1	1.2	-6	.	2	-5
